Screening results from PubChem BioAssay.
In the library only some 4% were active in any assay of this set; here they are far more common.
Mtb betalactam: beta-lactam sensitization of Mtb H37Rv | M. tuberculosis H37Rv growth with meropenem, percent inhibition | inhibition, % at 25 µM | 330,000 compounds, 0.27% hits | AID 434955; call rule not given here;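 further: growth measured after seven days incubation then overnight dye step; 0% = bacteria only wells and 100% = bacteria with antibiotic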
RecA intein inh: Mtb RecA intein splicing inhibition. P9WHJ3. cell-free RecA intein splicing, fluorescence. inhibition, % (test concentration not listed). 290,000 compounds, 0.75% hits; in the data active means inhibition above about 30%;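 further: 0% = vehicle wells and 100% = reference inhibitor control wells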
Rv3671c protease: inhibitors of M. tuberculosis serine protease Rv3671c; 320,000 compounds, 0.048% hits; P9WHR9; inhibition, % at 5.96 µM; AID 2606; in the data active means inhibition above about 38%;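 further: extracellular domain of Rv3671c used as enzyme; 0% = enzyme with DMSO and 100% = no enzyme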
GDH-TPI counter: counter-screen for M. tuberculosis FBA inhibitors: GDH-TPI coupled enzymes; GDH-TPI coupled enzyme counterscreen, NADH absorbance; inhibition, % at 4.8 µM; 360,000 compounds, 1.2% hits; in the data active means inhibition above about 30%;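 further: 0% = DMSO wells and 100% = wells lacking the enzyme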
Mtb FBA inh: inhibits M. tuberculosis FBA enzyme; purified M. tuberculosis FBA, fluorescence read-out; inhibition, % at 1 µM; 360,000 compounds, 2.3% hits; in the data active means inhibition above about 27%;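 further: 0% = vehicle and 100% = reference inhibitor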
Mtb UGM inh: blocks M. tuberculosis UGM enzyme; purified UGM, fluorescence polarization probe displacement; inhibition, % at 10 µM; 320,000 compounds, 0.06% hits; AID 504406; in the data active means inhibition above about 10%, passing the limit was not always enough
Target sequence (P9WIQ1 whole entry, looked up): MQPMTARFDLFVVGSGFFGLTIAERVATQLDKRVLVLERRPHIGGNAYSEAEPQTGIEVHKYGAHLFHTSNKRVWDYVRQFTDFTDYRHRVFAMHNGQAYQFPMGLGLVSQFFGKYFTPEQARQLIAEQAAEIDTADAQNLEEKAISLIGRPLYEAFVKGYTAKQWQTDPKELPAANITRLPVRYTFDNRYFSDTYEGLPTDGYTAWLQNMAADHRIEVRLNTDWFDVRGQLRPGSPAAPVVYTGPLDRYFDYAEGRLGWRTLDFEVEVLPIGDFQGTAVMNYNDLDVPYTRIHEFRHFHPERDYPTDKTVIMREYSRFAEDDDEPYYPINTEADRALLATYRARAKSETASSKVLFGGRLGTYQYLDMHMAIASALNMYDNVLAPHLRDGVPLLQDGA
* = called active by the depositor; i = inactive; nt = not tested or not shown; + = active, no number.

SMILES	Mtb betalactam	RecA intein inh	Rv3671c protease	GDH-TPI counter	Mtb FBA inh	Mtb UGM inh
O=C(N/N=C/c1ccc2c(c1)OCO2)c1ccc2c(c1)OCCO2	4	-3	-8	42*	3	2
CS(=O)(=O)Nc1ccc(-c2cccc3nccn23)cc1	nt	nt	nt	9	162*	nt
CCOc1cccc(C=NCCc2ccc(OC)c(OC)c2)c1O	4	0	-3	-3	2	-3
Nc1c(Cl)ncnc1N/N=C/c1ccccn1	100	nt	-12	nt	nt	-2
Cc1ccc(NC(=O)C2CC(=O)N/C(=N/N=C/c3ccco3)S2)cc1C (centres undefined)	5	1	-84	52*	-2	1
Clc1ccc2nnnc(-c3ccccc3)c2c1	3	56*	-6	-3	1	0
CN(C)S(=O)(=O)Oc1ccsc1C(=O)Nc1ccc(C(F)(F)F)cc1	91	-1	-9	-10	-3	-1
CCCc1[nH]nc2c1C(c1ccccc1OCC)C(C#N)=C(N)O2 (centres undefined)	-2	67*	-8	1	-3	3
COc1ccc2oc(C)c(C(N)=O)c2c1	-16	2	3	-4	0	-2
O=C(NNC(=O)c1ccc2c(=O)n3c(nc2c1)CCC3)c1cccc(Cl)c1	-6	0	-1	-3	0	1
O=C(O)/C=C/C(=O)Nc1ccc(Oc2ccc(NC(=O)/C=C/C(=O)O)cc2)cc1	-4	8	5	nt	nt	nt
CS(=O)(=O)N(CC(=O)N/N=C/c1cc([N+](=O)[O-])ccc1Cl)c1ccccc1	-5	-16	-2	-1	0	-2
Cn1c(-c2ccc3c(c2)OCO3)cnc1NCc1cccc(O)c1	-4	-2	2	2	1	0
Cc1[nH]c(=O)c(C#N)c(C)c1CCC(=O)NCc1cccc(C(F)(F)F)c1	3	-4	3	12	2	-4
COc1ccc(/C=C/C(=O)Nc2ccccc2C(=O)O)cc1OC	3	2	-2	47*	5	3
c1coc(-c2nc3nc4ccccc4nc3n2CC2CCCO2)c1 (centres undefined)	3	-57	-7	22	+	-3
O=C(N/N=C/c1c(Cl)nc2ccccn2c1=O)c1cccnc1	-3	4	-3	31*	17	-1
CCN1C(=O)/C(=C2/Sc3ccc(OC)cc3N2C)SC1=Nc1cccc(O)c1	7	-5	7	2	3	4
NC1=NC(=O)C(=Cc2ccccc2)S1	nt	nt	nt	31*	3	nt
CC(/C=N/NC(=O)c1n[nH]c2c1CCC2)=C\c1ccccc1	-8	0	-6	31*	-1	0
CCOC(=O)C1CCCCN1Cc1ccccc1C(F)(F)F (centres undefined)	2	3	0	-12	0	0
O=C(c1cccnc1)N1CCN(c2ccc(Cl)cc2)CC1	11	-1	10	32*	3	-2
NNC(=O)/C(=C/c1cccs1)NC(=O)c1ccccc1Cl	-7	1	-3	43*	-3	0
COc1ccc(/C=C(/C#N)C(=O)Nc2ccc(C)cc2C)cc1C(=O)O	-4	0	0	54*	-1	2
C=CCNc1nc(N)c(C(=C(C#N)C#N)c2ccc(Br)cc2)s1	-5	-9	-10	14	126*	1
CCC(NC(=O)Cc1c(C)c2cc3c(cc2oc1=O)OC(C)(C)CC3)C(=O)O (centres undefined)	2	-2	2	23	+	2
COc1ccc(-c2nc3c(-c4ccc(F)cc4)cnn3cc2C)cc1F	-1	-4	8	1	4	-2
Cn1cc(C(=O)N/N=C/C=C/c2ccccc2)ccc1=O	-1	-1	3	40*	-4	-1
CSc1nc(=S)c2[nH]c(=S)[nH]c2[nH]1	6	-4	nt	33*	-2	2
COc1cccc(-c2c(C(=O)N/N=C/c3sccc3C)nnn2-c2nonc2N)c1	5	1	4	35*	-1	-1
